Screens: PubChem BioAssay, several laboratories
Shown are actives, neighbours in structure and some others; about 0.82% of the full set was active somewhere.
LANA DNA inh: inhibitors of KSHV LANA C-terminal domain DNA binding; MBP-C-LANA/FAM-LBS DNA binding, fluorescence polarization; inhibition, % at 9 µM; actives 0.078% (n = 340,000);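 active = highest replicate inhibition at or above 60% at 9 µM, even if other replicates fall short; inactive = all replicates below 60% inhibition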;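 note: 0% = neutral control wells and 100% = 4 µM acridine orange control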
eLon inh: inhibitors of E. coli Lon protease | P0A9M0 | purified E. coli Lon protease, fluorescence polarization | inhibition, % at 7.94 µM | actives 0.42% (n = 360,000); in the data active = inhibition above about 13%, passing the limit was not always enough;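 note: 0% = enzyme with probe and DMSO and 100% = no enzyme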
Target sequence (P0A9M0 whole entry, looked up): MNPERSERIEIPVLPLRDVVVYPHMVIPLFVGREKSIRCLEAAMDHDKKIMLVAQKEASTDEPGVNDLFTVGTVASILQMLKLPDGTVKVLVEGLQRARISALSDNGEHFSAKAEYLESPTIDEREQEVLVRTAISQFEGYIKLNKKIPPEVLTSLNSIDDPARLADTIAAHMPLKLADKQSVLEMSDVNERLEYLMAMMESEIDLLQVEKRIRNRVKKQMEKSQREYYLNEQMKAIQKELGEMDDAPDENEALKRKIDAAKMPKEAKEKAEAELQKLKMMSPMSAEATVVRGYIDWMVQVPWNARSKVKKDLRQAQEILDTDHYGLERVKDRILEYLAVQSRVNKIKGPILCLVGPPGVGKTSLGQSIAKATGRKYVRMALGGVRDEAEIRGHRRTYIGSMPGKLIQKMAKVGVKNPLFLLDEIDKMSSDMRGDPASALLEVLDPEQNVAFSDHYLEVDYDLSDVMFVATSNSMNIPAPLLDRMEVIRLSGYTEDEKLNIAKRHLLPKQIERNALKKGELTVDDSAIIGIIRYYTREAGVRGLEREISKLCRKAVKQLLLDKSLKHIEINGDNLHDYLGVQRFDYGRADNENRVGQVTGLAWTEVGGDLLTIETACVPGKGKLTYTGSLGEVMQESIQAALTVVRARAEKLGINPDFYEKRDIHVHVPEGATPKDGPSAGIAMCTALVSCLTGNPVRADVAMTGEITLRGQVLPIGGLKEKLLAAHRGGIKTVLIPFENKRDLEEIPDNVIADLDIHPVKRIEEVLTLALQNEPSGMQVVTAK
RTF Ca sens act: increases calcium sensitivity of human cardiac regulated thin filaments. actives 0.24% (n = 340,000). P19429+P45379. activation, % at 7.2 µM. AID 493008. IANBD-labeled TnC RTF fluorescence at EC20 calcium; 0% EC20 calcium, 100% full calcium;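 active = activation above the mean over all tested compounds plus 3 SD, cut at about 30% in these data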;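 note: rise in fluorescence read as greater calcium sensitivity of cardiac thin filaments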
Keap1-Nrf2 PPI: Keap1-Nrf2 (human) interaction inhibition; Keap1 Kelch-Nrf2 peptide fluorescence polarization, 1536-well; inhibition, % at 9.4 µM; actives 0.15% (n = 340,000); in the data active = inhibition above about 12%;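 note: human Keap1 Kelch domain with fluorescein labeled Nrf2 9mer peptide probe; 0% = neutral control wells and 100% = peptide positive control; higher means more block of Keap1 binding to Nrf2 peptide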
RTF Ca sens inh: cardiac RTF calcium desensitization; P19429+P45379; IANBD-labeled cardiac RTF, Ca2+ fluorescence; inhibition, % at 7.15 µM; actives 0.12% (n = 340,000); AID 493244;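 active = inhibition above the mean inhibition of all tested compounds plus 3 SD, cut at about 17% in these data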;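 note: assay run at fixed EC70 calcium of 1.6 mM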
RTF Ca inh conf: confirmation of inhibitors of cardiac thin filament calcium sensitivity; shares compounds with RTF Ca sens inh; reconstituted cardiac thin filaments, calcium sensitivity fluorescence; inhibition, % at 7.15 µM; actives 8% (n = 360); in the data active = inhibition above about 18%
Starred values were filed as active, the others as inactive; / = no result shown.

SMILES | LANA DNA inh | eLon inh | RTF Ca sens act | Keap1-Nrf2 PPI | RTF Ca sens inh | RTF Ca inh conf
COC(=O)c1ccccc1NS(=O)(=O)c1ccc(Cl)nc1 | 0.3 | 1.2 | -1.2 | -0.6 | -1.0 | /
O=C1c2ccccc2C(=O)N1CC(O)Cn1nnc2ccccc21 (stereo unspecified) | -1.4 | 0.8 | -0.8 | 0.7 | -0.7 | /
Cc1ccc(-n2c(SCC(=O)Nc3ccc4c(c3)OCCO4)nnc2-c2ccco2)cc1 | -0.8 | -3.2 | 1.2 | -0.9 | 17.4* | -2.5
O=C(COC(=O)c1cccc(F)c1)Nc1cccc(S(=O)(=O)N2CCCCC2)c1 | / | 7.6 | / | / | / | /
Cc1cccnc1NC(=O)C1CCCN1S(=O)(=O)c1ccc(Cl)cc1 (stereo unspecified) | 0.0 | 4.2 | -4.7 | -1.6 | 29.4* | -3.2
COc1ccc(CC(=O)O)cc1O | 2.1 | 20.2 | -4.9 | 2.4 | 5.4 | /
CSc1ccccc1C(=O)N(C)C(c1ccccc1)c1ccccc1 | 0.2 | -4.3 | -6.6 | -6.5 | -5.0 | /
Cc1ccc(S(=O)(=O)Nc2ccc3c4c(cccc24)CC3)c(C)c1 | -1.0 | 2.5 | 1.0 | -1.4 | 0.3 | /
O=c1cc2c(=O)oc3cc(O)c(O)oc3c2c(O)c1O | 112.2* | -6.1 | -51.0 | -3.4 | 86.7* | 68.1*
Cc1nnc(SCC(=O)NCCN2C(=O)CSC2=O)n1-c1ccccc1 | 0.1 | -1.2 | -4.7 | 0.8 | 22.9* | -1.0
C=CCC[C@@H](Cc1ccc(F)cc1)C(=O)OC[C@@H](NC(=O)[C@@H](CC=C)CC(=O)N[C@@H](CO)Cc1ccccc1)C(C)(C)C | 0.1 | 12.6 | -3.5 | 0.2 | 17.8* | -0.3
CC(C)S(=O)(=O)c1nsc2nc(=O)c(/C=C3\C=Nc4ccccc43)c(N)n12 | -0.3 | -9.7 | 0.3 | -2.6 | -22.2 | /
Cn1c(NC(=O)c2ccc(S(=O)(=O)N3CCCCC3)cc2)cc(=O)n(C)c1=O | -0.9 | 0.5 | 0.7 | -1.5 | 17.0* | 1.6
CC(=O)N1CCN(S(=O)(=O)c2cccc(C(=O)N3CCN(S(=O)(=O)c4c(C)c(C)cc(C)c4C)CC3)c2)CC1 | / | -4.4 | / | / | / | /
CCC(=O)NC(=S)Nc1ccc(S(=O)(=O)NC2CCCCC2)cc1 | -0.6 | -3.4 | 0.0 | 0.8 | -3.2 | /
O=C1N[C@@H](Cc2cnc[nH]2)C(=O)N2CCC[C@@H]12 | 0.7 | -0.6 | 3.4 | -1.9 | 17.0* | -2.4
COc1cc2c(ccc3cc(OC)c(OC)c(O)c32)cc1O | 19.5 | -2.6 | -26.5 | 4.2 | 26.3* | 9.9
COc1ccc(S(=O)(=O)n2ccc(-c3ccc(OCCN(C)c4ccccn4)cc3)n2)cc1 | -0.7 | 1.1 | -2.2 | -2.1 | 17.1* | -1.6
Cc1cc2oc(=O)cc(-c3cc4ccccc4o3)c2cc1O | -0.6 | 4.5 | -6.4 | -0.7 | -13.2 | /
CCOc1ccc(/C(O)=C2/C(=O)C(=O)N(c3ccccn3)C2c2ccc(Cl)cc2)c(C)c1 (stereo unspecified) | 0.1 | 0.1 | -2.5 | -0.9 | -1.9 | /
CC(CCc1ccccc1)NC(=O)CCNS(=O)(=O)c1ccccc1C(F)(F)F (stereo unspecified) | 0.4 | 2.3 | 6.7 | -2.1 | -2.1 | /
CCCc1c(O)nc(SC2CC(=O)N(c3ccc(OC)cc3)C2=O)[nH]c1=O (stereo unspecified) | -5.3 | 2.4 | -1.3 | -4.4 | 17.0* | -1.6
CCOC(=O)Nc1ccc2c(CNC(C)c3ccccc3OC)cc(=O)oc2c1 (stereo unspecified) | 3.0 | -3.2 | 1.2 | -3.2 | -16.8 | /
CC(=O)Nc1cc(C(=O)N2CCc3ccccc3C2)ccc1Sc1ccc(Cl)cc1 | 0.1 | 0.3 | 8.5 | -7.2 | -5.3 | /
CC(C)c1ccc(CN2CCC(Oc3ccc(C(=O)N4CCCC4)cc3)CC2)cc1 | -0.8 | -4.0 | 0.3 | -0.5 | -1.7 | /
SMILES | LANA DNA inh | eLon inh | RTF Ca sens act | Keap1-Nrf2 PPI | RTF Ca sens inh | RTF Ca inh conf
CC1(C)OC(=O)C2=C(C[C@@H](CCOCc3ccccc3)O[C@@H]2c2ccc(F)cc2)O1 | / | -4.8 | / | / | / | /
CCOC(=O)C1=C(C)N(Cc2ccc(C(=O)O)cc2)C(=O)NC1c1ccc([N+](=O)[O-])cc1 (stereo unspecified) | 0.8 | -0.6 | 5.8 | -5.1 | 17.5* | -2.0
CCN(C(=O)COC(=O)c1ccccc1Nc1ccccc1)c1c(N)n(Cc2ccccc2)c(=O)[nH]c1=O | -0.2 | 9.4 | -1.2 | -2.4 | -0.3 | /
CC1(C)CC(=O)C=C(NNC(=O)c2ccccc2)C1 | -0.1 | -6.0 | 2.4 | 4.7 | -4.5 | /
COc1ccc(C(=NNc2ccccc2C(=O)O)c2ccc(OC)cc2)cc1 | -0.9 | 0.9 | 0.3 | 1.0 | 17.0* | -4.0
CCc1cccc(NC(=O)C2CCCN(S(=O)(=O)c3cccs3)C2)c1 (stereo unspecified) | 0.1 | 6.3 | 3.9 | 2.1 | 23.9* | -2.3
Cc1nc(CCNC(=O)CC2C(=O)NCCN2CC(C)C)nc2c1CCC2 (stereo unspecified) | 0.8 | 5.6 | -5.3 | -0.9 | -10.3 | /
O=c1cc(N2CCc3ccccc32)[nH]c(=O)n1-c1ccccc1Cl | -0.1 | -0.5 | -1.5 | 2.3 | 17.0* | -3.4
Cc1[nH]n(-c2ccccc2)c(=O)c1C=Nc1ccc2[nH]c(=O)[nH]c2c1 | 0.6 | -9.8 | 4.0 | 0.5 | -6.0 | /
CCOc1ccc(NS(=O)(=O)c2ccc3c(c2)N(C(C)=O)CCS3)cc1 | -0.6 | -4.1 | 0.4 | -6.2 | 77.4* | -2.3
CCOc1ccc2nc3cc(N=Nc4ccc(N)nc4N)ccc3c(N)c2c1 | -0.1 | 40.4 | -12.5 | 5.4 | 25.0* | 40.6*
C=CCNC(=S)Nc1cccc2ccccc12 | -0.2 | -3.3 | -1.6 | 2.9 | 19.6* | 1.0
Cn1cc(C(=O)N2CCN(c3cccc(Cl)c3)CC2)c(=O)c2cc(S(=O)(=O)N3CCOCC3)ccc21 | -2.2 | -8.0 | 1.4 | 1.6 | -12.2 | /
CCOc1ccc(C2C(C(=O)c3cccs3)=C(O)C(=O)N2Cc2cccnc2)cc1 (stereo unspecified) | 0.6 | 9.8 | 6.4 | -2.4 | 18.8* | 0.5
COc1cc(CN2C(=S)NC(C)(C)CC2(C)O)cc(OC)c1 (stereo unspecified) | -0.6 | 0.9 | -2.0 | -1.8 | -5.7 | /
COc1ccc2[nH]c(C(=O)N3CCC(n4nccc4NC(=O)C4CC4)CC3)c(C)c2c1 | -1.8 | 0.6 | 2.0 | -0.4 | -7.2 | /
Cc1ccc(S(=O)(=O)N(C)c2ccccc2)cc1 | 0.2 | -10.9 | -0.8 | 1.4 | -0.5 | /
CN(C)S(=O)(=O)c1ccc(NC(=O)N2CCN(c3ccccc3Cl)CC2)cc1 | -0.6 | 1.0 | -6.0 | 0.6 | 18.9* | -3.3
O=C(CN1CCN(S(=O)(=O)c2ccc(Cl)c(Cl)c2)CC1)N1CCCC1 | 0.0 | 1.3 | -3.4 | 0.2 | -9.5 | /
Fc1ccc(CNCCC(Cc2ccccc2)c2ccco2)cc1 (stereo unspecified) | -0.1 | -3.9 | 1.4 | -1.7 | -5.5 | /
CCCCN(CC)CCCNC(=O)c1ccc(CS(=O)(=O)c2ccccc2C)o1 | 1.7 | -2.2 | -2.6 | -1.2 | -8.6 | /
O=S(=O)(O)c1cccc2c(N=Nc3ccc(O)c4ncccc34)cccc12 | 47.8 | 4.2 | -39.5 | 5.4 | 36.8* | 9.9
